# Source: PubChem BioAssay (Tox21)
# Records with an inconclusive call do not appear. The source made the active and inactive calls. The call rests on the fitted dose curve; in most records, active means well fitted activation curve with a large enough effect in the repeat runs; inconclusive means weak or mixed curves; inactive means flat fitted curve, though single readings scatter.
# Assay: A CellTox Green Cytotoxicity Assay to monitor cytotoxicity in HEK293 cells - 40 hour (AID 1224871); further: nearly all actives have a fitted effect of over 45% in size
# Details: CellTox Green fluorescence; series mostly up to 76.8 µM; cytotoxicity increase: at the top concentration
# From the text: National Center for Advancing Translational Sciences [NCATS]
# NIH Chemical Genomics Center [NCGC]
# U.S. Environmental Protection Agency [EPA]
# National Institutes of Environmental Health Sciences [NIEHS]
# National Toxicology Program [NTP]
# Cell-based models are critical for drug discovery. Determining the natural cytotoxic effects resulting from test compounds is an essential research activity. A CellTox Green Cytotoxicity Assay to monitor cytotoxicity in real time of continues cell culture during 40 hours of the compound treatment was used to screen Tox21 10K library compounds in Hek293 cells. CellTox Green Cytotoxicity Assay is a nonlytic, homogeneous, biofluorescent method to measure cytotoxicity in cell culture after experimental manipulation. The assay system uses a proprietary asymmetric cyanine dye that is excluded from viable cells but preferentially stains the dead cell's DNA. […] Viable cells produce no appreciable increases in fluorescence. Therefore, the fluorescence signal produced by the binding interaction with dead cell DNA is proportional to cytotoxicity.
# The mixture of Hek293 cell suspension and reagents were dispensed at 600cells/6 ul/well in 1536-well tissue culture treated black solid bottom plates using a Multidrop dispenser. After the assay plates were incubated at a 37 C/5% CO2 incubator for 5 hours, 23 nL of compounds dissolved in DMSO, positive and negative controls was transferred to the assay plate by a pintool work station. The plates were incubated at 37 C for 40 hours. The fluorescence intensity were measured at 0h, 8h, 16h, 24h, 32h and 40h time points using ViewLux plate reader during compound treatment.
# On the % scale 0 is the no-effect control and ±100 the full control effect.
row,SMILES,cytotoxicity increase
1,Cc1oc(=O)oc1CN1CCN(c2cc3c(cc2F)c(=O)c(C(=O)O)c2n3C(C)S2)CC1 (stereo not given),-5.76% [at 35.3 µM] (inactive)
2,CN(C1CCCCC1)S(=O)(=O)c1ccccc1N,18% (inactive)
3,CCCCCC1CCCC(=O)O1 (stereo not given),-1.39% (inactive)
4,Nc1cc(Cl)cc(S(=O)(=O)O)c1O,20.4% (inactive)
5,CCC(=O)c1ccc(O)cc1,0.317% [at 35.3 µM] (inactive)
6,Cc1cccc(Nc2ccncc2S(=O)(=O)NC(=O)NC(C)C)c1,-0.987% [at 35.3 µM] (inactive)
7,CCCCCN(CCCOC)C(=O)C(CCC(=O)O)NC(=O)c1ccc(Cl)c(Cl)c1 (stereo not given),-9.26% [at 35.3 µM] (inactive)
8,O=P(O)(O)OCC(O)CO (stereo not given),-0.269% [at 35.3 µM] (inactive)
9,CCCCCC1Nc2cc(C(F)(F)F)c(S(N)(=O)=O)cc2S(=O)(=O)N1 (stereo not given),6.97% [at 35.3 µM] (inactive)
10,CC(=O)Nc1ncc([N+](=O)[O-])s1,2.71% [at 35.3 µM] (inactive)
11,CC(C)CCCC(C)CC=O (stereo not given),9.61% (inactive)
12,CCN(CCO)c1cccc(C)c1,-1.56% (inactive)
13,COc1cc2c(Nc3ccc(Br)cc3F)ncnc2cc1OCC1CCN(C)CC1,10.9% [at 35.3 µM] (inactive)
14,CCCCC(CC)C(=O)OC(C)C (stereo not given),13.9% (inactive)
15,C1=CCC(c2ccccc2)CC1 (stereo not given),-0.17% (inactive)
16,C1CCN2C[C@@H]3C[C@@H](CN4CCCC[C@@H]34)[C@H]2C1,1.14% [at 35.3 µM] (inactive)
17,O=C1CC[C@H](C(=O)N2CCCCC2)N1,-1.53% [at 35.3 µM] (inactive)
18,CCCOC(=O)CCCCC(=O)OCCC,-2.31% (inactive)
19,C=C(C)[C@@H]1CC[C@@H](C)C[C@@H]1O,2.11% (inactive)
20,CN[C@@H]1[C@@H](O)[C@@H](O[C@@H]2[C@H](O)[C@H](O[C@H]3OC(CN)=CC[C@H]3N)[C@@H](N)C[C@H]2N)OCC1(C)O (stereo not given in full),1.44% [at 35.3 µM] (inactive)

row,SMILES,cytotoxicity increase
1,O=C(O)Cc1cccc(-c2cc(CCCCCCc3ccc(O[C@H]4O[C@H](CO)[C@@H](O)[C@H](O)[C@@H]4O)c(-c4cccc(CC(=O)O)c4)c3)ccc2O[C@H]2O[C@H](CO)[C@@H](O)[C@H](O)[C@@H]2O)c1,-17.8% [at 0.29 µM] (inactive)
2,C[C@@H]1C[C@H]2[C@@H]3C[C@H](F)C4=CC(=O)C=C[C@]4(C)[C@@]3(F)[C@@H](O)C[C@]2(C)[C@@]1(O)C(=O)CO,29.5% [at 35.3 µM] (inactive)
3,Cc1nc(C)nc(N2C[C@@H](C)N(c3ccnc([C@@H](C)O)n3)[C@@H](C)C2)n1,5.14% [at 35.3 µM] (inactive)
4,CCCCCCCCCCCCCCCC(=O)NCCO,6.71% [at 35.3 µM] (inactive)
5,CC(C)SCc1ccco1,5.58% [at 35.3 µM] (inactive)
6,O=c1[nH]c(=O)c2[nH]c(=O)[nH]c2[nH]1,-13.3% [at 6.97 µM] (inactive)
7,CCCCC[Si](OCC)(OCC)OCC,-22.7% (inactive)
8,CCCCCCCCCCCCC1CO1 (stereo not given),-5.64% (inactive)
9,COCCOCCOCCOC,-15.3% (inactive)
10,Cc1ccccc1C,6.75% (inactive)
11,CN[C@@H]1[C@H](O)[C@H](NC)[C@H]2O[C@@]3(O)C(=O)C[C@@H](C)O[C@H]3O[C@@H]2[C@H]1O,-15.1% [at 35.3 µM] (inactive)
12,Cc1cccc(NC(=S)N(C)C)c1,-10.5% (inactive)
13,CCNC(=O)NCCCOc1cccc(CN2CCCCC2)c1,-24.1% [at 35.3 µM] (inactive)
14,CC(C)=CC(C)(C)C,-5.26% (inactive)
15,CCCCC(C)C(=O)O (stereo not given),0.0459% (inactive)
16,Cc1ccccc1N1CCN(CCc2nnc3n2CCCC3)CC1,-29.4% [at 35.3 µM] (inactive)
17,Nc1ccc(S(=O)(=O)NC(=O)c2ccccc2)cc1,-3.09% [at 35.3 µM] (inactive)
18,CC1(N)CCC(C(C)(C)N)CC1 (stereo not given),2.07% (inactive)
19,CCOC(=O)CC#N,3.75% (inactive)
20,CCCCOC(=O)C(C)OC(=O)CCC (stereo not given),8% (inactive)
